# Reference: the supplement of paper PMC4894684
# Where a name gives a salt, the structure may show the parent alone. ± gives the standard deviation of the averaged measurements.
# Tested on: Toxoplasma gondii RH (in HFF)
# Experiment: parasite growth relative to the screen mean (all compounds = 100%); higher = less inhibition of parasite growth
# Conditions: 5 µM; 72 h; oxygen 21 %
# Method in brief: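 RH β-Gal–GFP Toxoplasma at MOI 1:5 was used to infect confluent human foreskin fibroblasts in 96-well plates within 2 h of pin-transferring compounds to 5 µM final. After 72 h at 21% O2, parasite number was determined by CPRG β-Gal assay against standard curves on the same plate. Growth is relative to the screen mean and averaged over two screens, with all compounds = 100%.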
row,Compound,parasite growth [%]
1,O=C1CSC(c2ccccc2Cl)c2cc(Cl)ccc2N1 (centres undefined),153 ± 4.7
2,Cc1nc(N)sc1CCN [Amthamine dihydrobromide],94 ± 4.8
3,N[C@@]1(C(=O)O)CC[C@@H](C(=O)O)C1,111 ± 27
4,CCOC(=O)c1ncn2c1[C@@H]1CCCN1C(=O)c1cc(OC)ccc1-2,93.9 ± 12
5,Fc1ccc(C(OCCN2CCN(C/C=C/c3ccccc3)CC2)c2ccc(F)cc2)cc1,32.9 ± 3.4
6,CN1CCN(c2ccc3ccccc3n2)CC1 [N-Methylquipazine dimaleate],111 ± 14
7,NCc1cc(O)no1 [Muscimol],154 ± 28
8,COC(=O)/C=C/C(=O)N[C@@H]1CC[C@@]2(O)[C@H]3Cc4ccc(O)c5c4[C@@]2(CCN3CC2CC2)[C@H]1O5 [β-Funaltrexamine hydrochloride],74.5 ± 28
9,CCCOc1ccc2[nH]cc(C3=CCNCC3)c2n1,140 ± 5.8
10,COC1(C[S@+]([O-])c2ccccc2)CCN(CCc2c[nH]c3ccc(F)cc23)CC1,67.1 ± 9.3
11,C[C@@H]1CC[C@H]2[C@@H](C)C(=O)O[C@@H]3O[C@@]4(C)CC[C@@H]1[C@]32OO4 [Artemisinin],31.6 ± 8.8
12,COc1ccc2[nH]cc(C3=CCNCC3)c2c1,105 ± 28
13,"c1ccc(C2CNCc3ccccc32)cc1 (centres undefined) [4-Phenyl-1,2,3,4-tetrahydroisoquinoline hydrochloride]",98.2 ± 12
14,S=C(NC1CCCCC1)N1CCC(c2cnc[nH]2)CC1 [Thioperamide],124 ± 20
15,CN(C)CCN(C)CCc1ccc(Cl)c(Cl)c1 [BD 1047 dihydrobromide],89.4 ± 30
16,"BrC1C(Br)C(Br)C(Br)C(Br)C1Br (centres undefined) [1,2,3,4,5,6-Hexabromocyclohexane]",112 ± 29
17,CCCCC1(C2CCCC2)Cc2cc(OCCCC(=O)O)c(Cl)c(Cl)c2C1=O (centres undefined),124 ± 5
18,CCCN(CCC)C1CCc2ccc(O)cc2C1 (centres undefined) [7-Hydroxy-DPAT hydrobromide],67.2 ± 33
19,CC(N)Cc1c[nH]c2ccc(O)cc12 (stereo not drawn) [α-Methyl-5-hydroxytryptamine maleate],144 ± 31
20,CN1c2ccccc2C(NCCCCCCC(=O)O)c2ccc(Cl)cc2S1(=O)=O (centres undefined) [Tianeptine],98.7 ± 16

row,Compound,parasite growth [%]
1,O=C(O)Cc1cccnc1C(=O)O [Homoquinolinic acid],85.7 ± 1.6
2,N=C(NCc1ccc(Cl)cc1)SCCCc1c[nH]cn1 [Clobenpropit dihydrobromide],106 ± 11
3,NCC(CS(=O)(=O)O)c1ccc(Cl)cc1 (centres undefined) [Saclofen],114 ± 24
4,Cc1[nH]c2ccc(Cl)cc2c1C1=CCNCC1,129 ± 8.1
5,C(=C\c1ccccc1)/CN1CCN(CCOC(c2ccccc2)c2ccccc2)CC1,16.2 ± 8.1
6,CCCN(CCC)[C@@H]1CCc2c(OC)cccc2[C@@H]1C [(+)-UH 232 maleate],115 ± 20
7,Cc1cc(SCc2sc(-c3ccc(C(F)(F)F)c(F)c3)nc2C)ccc1OCC(=O)O,79.2 ± 4.8
8,CCOC(=O)c1cncn1[C@H](C)c1ccccc1 [Etomidate],114 ± 17
9,O=C1NC(=O)c2c1c1c3ccccc3[nH]c1c1[nH]c3ccccc3c21 [Arcyriaflavin A],21.1 ± 14
10,CC(=O)N(C)c1cccc(-c2ccnc3c(C(=O)c4cccs4)cnn23)c1 [Indiplon],79.5 ± 17
11,COc1ccc(CCN2CCC(Nc3nc4ccccc4n3Cc3ccc(F)cc3)CC2)cc1 [Astemizole],< 0
12,NP(N)(=O)NC(=O)c1ccc(F)cc1 [Flurofamide],90 ± 34
13,OC1CCCCC1N1CCC(c2ccccc2)CC1 (racemic) [(±)-Vesamicol hydrochloride],100 ± 8.3
14,CC(CN)CC(=O)O (centres undefined) [3-Methyl-GABA],119 ± 4.7
15,Cc1onc(O)c1CC(N)C(=O)O (racemic),107 ± 41
16,Nc1ccncc1 [4-Aminopyridine],157 ± 28
17,c1ccc2c(c1)[I+]c1ccccc1-2 [Diphenyleneiodonium chloride],< 0
18,COc1cc2c(c(OC)c1OC)-c1ccc(OC)c(=O)cc1[C@@H](NC(C)=O)CC2 [Colchicine],115 ± 27
19,N[C@@H]1C[C@H]1c1ccccc1 [Tranylcypromine hydrochloride],130 ± 22
